Source: the supplement of paper PMC5641865, “A screen for kinase inhibitors identifies antimicrobial imidazopyridine aminofurazans as specific inhibitors of the Listeria monocytogenes PASTA kinase PrkA” (The Journal of Biological Chemistry, 2017)
± gives the standard deviation of the averaged measurements.
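Note: End-point A600 read in BHI broth at 37 °C with 2% DMSO, inhibition computed as (1 − OD with compound plus ceftriaxone ÷ OD with ceftriaxone only) × 100.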

The compounds below were run on Listeria monocytogenes 10403S (assay: growth inhibition relative to ceftriaxone-alone control; higher = stronger potentiation of ceftriaxone growth inhibition). Settings: 10 µM; ceftriaxone 1 ug/ml; 12 h.
Compound `CCN1CCN(C(=O)Cc2ccc(Nc3ncc(F)c(Nc4ccc(C(=O)Nc5ccccc5Cl)cc4)n3)cc2)CC1` [Aurora A Inhibitor I] has a growth inhibition of 7.11 ± 13%. For `COC[C@H]1OC(=O)c2coc3c2[C@@]1(C)C1=C(C3=O)[C@@H]2CCC(=O)[C@@]2(C)C[C@H]1OC(C)=O` [Wortmannin], the growth inhibition was 2.26 ± 1.5%. `CNC(=O)Oc1cc(C)c(/C=C/c2cncc(C(=O)NC)c2)c(C)c1` was tested, and the growth inhibition was 3.06 ± 7%. `Cc1ccccc1-n1c(Cn2ncc3c(N)ncnc32)nc2cccc(C)c2c1=O` was tested, and the growth inhibition was 15.4 ± 13%. `Cc1ccccc1-n1c(Cn2cnc3c(N)ncnc32)nc2cccc(C)c2c1=O` showed a growth inhibition of -7.86 ± 4.1%. In the case of `O=c1[nH]c2ccc(Cl)cc2c(N[C@@H]2CN3CCC2CC3)c1-c1nc2ccccc2[nH]1`, the growth inhibition is reported as 96.1 ± 3.4%. Compound `CN[C@@H]1C[C@H]2O[C@@](C)([C@@H]1OC)n1c3ccccc3c3c4c(c5c6ccccc6n2c5c31)C(=O)NC4` [Staurosporine] has a growth inhibition of 102 ± 5%. In the case of `CC(C)(C)c1cc(C=C(C#N)C#N)cc(Br)c1O`, the growth inhibition is reported as 103 ± 6.1%. Compound `Cn1cc(C2=C(c3cn(C4CCN(Cc5ccccn5)CC4)c4ccccc34)C(=O)NC2=O)c2ccccc21` has a growth inhibition of 40.6 ± 17%.
